PubChem BioAssay (NCI)
This is part of a sample that, as a whole, favours compounds with a hit. Of some 83,000 tested, about 20% had one in any assay.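 For each line, cells grew in 96-well plates with the test compound present at a single concentration for 48 hours.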 A number with no mark means an inactive call. Active and inactive are the calls of the source. The calls were made as follows: active = growth percent below 10; inactive = the rest.

What was measured:
Experiment in all cases: NCI-60 one-dose screen, 48 h (100 = growth as untreated, 0 = no growth, -100 = all killed)
Details in all cases: 10 µM unless noted
[1] = system: DU-145 prostate
[2] = system: K-562 leukemia
[3] = system: MALME-3M melanoma
[4] = system: MDA-MB-231 breast
[5] = system: RXF 393 renal
[6] = system: SF-268 CNS
[7] = system: SF-295 CNS
[8] = system: SF-539 CNS
[9] = system: UACC-257 melanoma
[10] = system: M14 melanoma
[11] = system: HT29 colon
[12] = system: SNB-75 CNS
[13] = system: SNB-19 CNS
[14] = system: U251 CNS
[15] = system: PC-3 prostate
[16] = system: SK-MEL-5 melanoma
[17] = system: UACC-62 melanoma
[18] = system: LOX IMVI melanoma
[19] = system: SK-MEL-28 melanoma
[20] = system: HCT-15 colon

SMILES	growth [1]	growth [2]	growth [3]	growth [4]	growth [5]	growth [6] [%]	growth [7]	growth [8]	growth [9]	growth [10]	growth [11]	growth [12]	growth [13] [%]	growth [14]	growth [15]	growth [16]	growth [17]	growth [18]	growth [19] [%]	growth [20] [%]
COc1ccc(C2=CC(c3ccc(OC)c(OC)c3)c3c(c4ccccc4oc3=O)O2)cc1OC (stereo unspecified)	9.25% (active)	1.17% (active)	75.3%	27.8%	33.2%	38.7	-54.4% (active)	-17.8% (active)	66.9%	12.9%	3.84% (active)	-4.06% (active)	17.9	24.2%	-18.3% (active)	17.1%	36.8%	36%	50.9	–
CC[C@]12C=CCN3CC[C@]4(C(=C(C(=O)OC)C1)Nc1cc(OC)c(OC(C)=O)cc14)[C@@H]32	24.3%	4.08% (active)	112%	19.7%	37.1%	19.5	20.4%	11.2%	–	13.9%	0.643% (active)	50.6%	32.2	3.52% (active)	22.5%	-33.4% (active)	–	-24% (active)	–	–
COc1ccc(C(=O)c2sc3nc4c(cc3c2N)N2CCC4CC2)cc1OC	103%	73.3%	93%	66.9%	85.6%	105	88.9%	–	111%	109%	105%	83.9%	108	84.9%	–	48.2%	89.9%	85.4%	96.1	96.4
CC(C)CCC(=O)O[C@H]1CC[C@H]2[C@@H]3CCC4=CC(=O)CC[C@]4(C)[C@H]3CC[C@]12C	96.5%	98.2%	84.2%	98.2%	107%	93.1	102%	96%	–	98.9%	106%	82.6%	105	99.2%	92.8%	96.5%	–	97.9%	99.8	97.4
Cn1cc(-c2csc(-c3cn(CCN4CCOCC4)c4ccccc34)n2)c2cccnc21	89.1%	44.8%	81.4%	69.8%	93.7%	79.8	72.2%	73.2%	90.7%	39%	70.4%	74.5%	84.4	67.3%	20.5%	17.6%	–	67.1%	78.2	–
CC12CCC(O)CC1=CCC1C2CCC2(C)C(O)CCC12 (stereo unspecified)	105%	115%	102%	105%	101%	102	96.2%	98.9%	110%	106%	101%	88%	86.7	105%	94.1%	98.2%	102%	99.5%	106	–
CC[C@H](C)[C@H](NC(=O)N[C@@H](C)c1ccccc1)C(=O)N(C)[C@H](C[C@@H](OC(C)=O)c1nc(C(=O)N[C@@H](Cc2ccccc2)C[C@H](C)C(=O)OC)cs1)C(C)C	-4.64% (active)	14%	44.9%	-6.65% (active)	-8.76% (active)	22.2	5.49% (active)	-27.6% (active)	75.3%	-12.2% (active)	-24.4% (active)	-0.0971% (active)	56.7	13.1%	22.6%	-33.7% (active)	11.4%	18%	44.6	–
COC(=O)[C@@H](C)C[C@H](Cc1ccccc1)NC(=O)c1csc([C@@H](C[C@H](C(C)C)N(C)C(=O)[C@@H](NC(=O)[C@H]2CCCN2C)C2CC2)OC(C)=O)n1	8.13% (active)	4.01% (active)	64.2%	6.59% (active)	81.3%	15.9	0.995% (active)	-14.6% (active)	56.9%	5.11% (active)	6.25% (active)	28.9%	75.6	8.67% (active)	8.37% (active)	-52.1% (active)	41.2%	15%	56.4	–
COC1OC(CO)C(O)C(O)[CH]1[Hg][O]C(C)=O (stereo unspecified)	96.3%	27.3%	76.4%	81.9%	110%	97.6	102%	106%	–	93.7%	79.8%	77.3%	94.4	67.7%	87.9%	86.2%	85.9%	82.3%	97.5	87.1
Nc1nnnc2nc[nH]c12	3.72% (active)	4.73% (active)	34.8%	14.5%	11.6%	28.6	0.603% (active)	14.3%	–	-35.4% (active)	38.4%	45.8%	–	19.4%	11.5%	33.8%	-50.9% (active)	6.61% (active)	–	–
COc1ccc(/C=C\c2cc(OC)c(OC)c(OC)c2)cc1OCC(=O)Nc1nc2ccc(C(F)(F)F)cc2s1	0.679% (active)	16%	43.8%	12.8%	-4.84% (active)	43	–	-18.6% (active)	50%	22.3%	92.6%	-6.34% (active)	33.7	18%	31.5%	16.8%	32.1%	9.35% (active)	32.9	15.2
CCN(CC)CCOC(=O)C(OC(C)C)(c1ccccc1)c1ccccc1	98.8%	97.3%	101%	99.3%	98.5%	93	109%	111%	–	110%	79.7%	88.3%	96.2	101%	83.7%	97.6%	103%	96.7%	99.6	96.4
O=C1NC(=O)C(=Cc2cn(C(=O)c3ccccc3)c3ccccc23)C(=O)N1	113%	141%	90.5%	88.9%	45%	102	116%	87.6%	87%	95.3%	97%	73.1%	97.6	102%	79.4%	92.3%	85.9%	90.8%	111	–
O=C(Nc1ccc(Cl)cc1)Nc1nccs1	17.7%	15.1%	45.2%	46.5%	2.93% (active)	48.8	–	10.8%	44.3%	18.1%	10.7%	1.2% (active)	64.9	22.3%	13.3%	31.2%	50.3%	46.3%	50.5	33
N#C[S-].[Au+].c1ccc(CN2[CH-]N(Cc3ccccc3)C(c3ccccc3)=C2c2ccccc2)cc1	23.6%	0.413% (active)	-5.77% (active)	-36% (active)	3.56% (active)	29.9	–	22.9%	-9.77% (active)	15.8%	7.04% (active)	43.6%	16.1	5.57% (active)	7.2% (active)	-36.5% (active)	3.87% (active)	7.61% (active)	20.8	13.8
